Screening data (PubChem BioAssay)
The list is not random: actives were taken first. Their share in the collection is about 12%.
Sfp inh = qHTS Assay for Inhibitors of Bacillus subtilis Sfp phosphopantetheinyl transferase (PPTase) | 4'-phosphopantetheinyl transferase ffp (Bacillus subtilis), Q9F4F7 | hit rate 3.5% among 310,000 | Biochemical Sfp PPTase activity, qHTS | Potency, µM, for the others: largest response in the series, negative = inhibition, actives largely listed as inhibitors;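 further: the enzyme is Sfp with the accession as filed and its product quenches rhodamine fluorescence; 0% = enzyme reaction without inhibitor and -100% = no enzyme wells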
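Reaction rates are the 30-min fluorescence difference (ex 525, em 598 nm) in wells containing 15 nM Sfp, 5 uM rhodamine-CoA and 12.5 uM BHQ-2-YbbR at pH 7.6 with 10 mM MgCl2.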
JMJD2A Tudor = qHTS Assay for Inhibitors of JMJD2A-Tudor Domain; Lysine-specific demethylase 4A (Homo sapiens), O75164; AlphaScreen JMJD2A-Tudor / H3K4me3 peptide binding; Potency, µM (series often up to 114 µM), for the others: top-dose activity change, negative = inhibition, usual class: inhibitors; hit rate 4.4% among 390,000; AID 504339, 2011; further: on the % scale 0 is the no-effect control and ±100 the full control effect; nearly all actives have a fitted effect of over 50% in size
HP1b chromo inh = HTS for Inhibitors of HP1-beta Chromodomain Interactions with Methylated Histone Tails | hit rate 0.56% among 390,000 | AlphaScreen HP1-beta / biotin-H3K9me3 peptide binding | Potency, µM (titrated, usually from 114 µM), for the others: top-dose activity change, negative = inhibition, most hits filed as inhibitors | Chromobox protein homolog 1 (Homo sapiens), P83916; further: nearly all actives have a fitted effect of over 70% in size
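HP1-beta protein (50 nM final) preincubated 30 min at room temperature with biotinylated H3(1-18)K9me3 peptide (50 nM) in PBS pH 7.4, 0.01% Tween-20, then compound added for 30 min. AlphaScreen streptavidin donor/nickel chelate acceptor beads (10 ug/mL final), 30 min dark, luminescence read.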
BAZ2B inh = qHTS Assay for Inhibitors of BAZ2B. hit rate 4.4% among 360,000. Potency, µM (highest dose often 114 µM), for inactives: at the top dose activity change, negative = inhibition, most hits filed as inhibitors. AlphaScreen BAZ2B-H3K14Ac peptide displacement. AID 504333, 2011; further: on the % scale 0 is the no-effect control and ±100 the full control effect; nearly all actives have a fitted effect of over 60% in size
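Inhibition is scored as reduced AlphaScreen emission. The BAZ2B/b-H3(5-23)K14Ac complex (50 nM each) in PBS pH 7.4, 0.01% Tween-20 meets compound (up to 110 uM) for 30 min at RT before bead addition.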
G9a inh = qHTS Assay for Inhibitors of Histone Lysine Methyltransferase G9a; Potency, µM (doses to about 102 µM), without a hit: at the highest dose activity, negative = inhibition, actives largely listed as inhibitors; G9a H3K9 monomethylation, AlphaScreen, 2 h; hit rate 8.8% among 350,000; Histone-lysine N-methyltransferase EHMT2 (Homo sapiens), Q96KQ7; further: on the % scale 0 is the no-effect control and ±100 the full control effect; nearly all actives have a fitted effect of over 75% in size
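Compounds were preincubated with 20 nM G9a for 15 min, after which biotinylated H3K9 peptide (500 nM) and SAM (20 uM) started a 2 h room-temperature reaction. Monomethylated product was quantified by antibody-based AlphaScreen chemiluminescence.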
L3MBTL1 inh = qHTS Assay for the Inhibitors of L3MBTL1; Lethal(3)malignant brain tumor-like protein 1 (Homo sapiens), Q9Y468; AlphaScreen L3MBTL1–H3K9me1 peptide binding; Potency, µM (series often up to 57.1 µM), without a hit: at the top dose activity, negative = inhibition, hits mostly inhibitors; hit rate 0.66% among 230,000; further: on the % scale 0 is the no-effect control and ±100 the full control effect; nearly all actives have a fitted effect of over 60% in size
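AlphaScreen proximity signal between nickel-chelate acceptor and streptavidin donor beads (final 10 ug/mL) reports binding of 50 nM L3MBTL1 to 75 nM biotin-H3 K9me1 peptide; complex incubated with compounds 30 min at room temperature; cefsulodin titration as control.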
* = called active by the depositor; ? = inconclusive; nt = no result shown; [ ] = another dose, or the depositor's remark. The call rests on the fitted dose curve; in most records, active means well fitted curve in the direction sought with a large enough effect; inconclusive means small, poorly fitted or top-dose-only effect, or another doubt; inactive means no such curve, though single readings can be large; an effect the other way counts as inactive or inconclusive. Potency means the concentration at half of the fitted maximal effect.

SMILES	Sfp inh	JMJD2A Tudor	HP1b chromo inh	BAZ2B inh	G9a inh	L3MBTL1 inh
Nc1ncc(S(=O)(=O)NCc2ccccc2F)cn1	nt	1.0%	22.2%[57 µM]	-0.5%	-4.0%[59 µM]	nt
Cc1ccc(NC2=NCC(=O)N2Cc2ccc3c(c2)OCO3)cc1	14.7%	-16.4%	19.6%	-29.0%	50.1µM*	2.9%
O=C(C1CCCN(S(=O)(=O)c2cccc3cccnc23)C1)N1CCc2ccccc21 (stereo unspecified)	-6.0%	-23.2%	46.0%	0.8%	44.7µM*	nt
NC(=S)Nc1nc2ccccc2s1	50.1µM*	-18.1%	-11.5%	-14.5%	55.0%	nt
C[C@H](CO)N1C[C@H](C)[C@@H](CN(C)CC2CCCCC2)Oc2c(NC(=O)Cc3ccccc3)cccc2C1=O	nt	56.2µM*	-4.4%	nt	nt	-7.5%
CN1CCc2nc3sc(C(=O)Nc4c(F)cccc4F)c(N)c3cc2C1	nt	-26.5%	25.9%	-38.4%	15.8µM*	nt
O=C(c1csnn1)N1CCC2(CCCN(C(c3ccccc3)c3ccccc3)C2)CC1	-14.6%	nt	nt	nt	4.1%[12.7 µM]	nt
C[C@@H](C(=O)NCCc1c[nH]c2ccccc12)[C@@H]1C[C@@]1(C)[C@@H](NC(=O)OCc1ccccc1)c1ccccc1	16.8%	?	3.6%	-34.8%	44.7µM*	-9.7%
COc1ccc(CCNC(=O)Cn2c(=O)nc(-c3ccccc3)c3cc(Cl)ccc32)cc1OC	nt	4.3%	22.2%	-13.1%	-1.0%[12.7 µM]	nt
O=C(O)c1ccc(-n2cccc2/C=N\NC(=O)c2cc3cc(Br)ccc3o2)cc1	-10.7%	22.4µM*	44.7µM*	7.94µM*	14.1µM*	nt
CN(CCO)c1nc(-c2cccs2)nc2ccccc12	nt	-17.7%	29.5%	nt	nt	nt
COc1cc2c(cc1OC)C(COc1cccc(C(F)(F)F)c1)N(C(=O)c1ccc(S(=O)(=O)N3CCCC3)cc1)CC2 (stereo unspecified)	nt	-24.5%	17.4%	-3.0%	3.1%[59 µM]	nt
Cc1ccc(NC(=S)N2CCC(N(C)CC3CCCO3)CC2)cc1C (stereo unspecified)	12.3%	-7.4%	28.6%	-12.6%	?	nt
Cc1ccc(S(=O)(=O)N2CCN(CC(=O)NC(=O)NCc3ccco3)CC2)cc1C	3.7%	?	4.8%	-36.6%	0.8%[12.7 µM]	nt
C/C(=N\Nc1cccc(Cl)c1)c1ccc(-n2ccnc2)cc1	2.3%	?	4.5%	?	7.94µM*	-4.4%
COC1OC(O)C(NC(=O)C(F)(F)F)CC1O (stereo unspecified)	nt	-18.1%	10.9%	nt	nt	nt
C[C@@H](NC(=O)[C@@H]1Cc2ccccc2CN1)C(=O)NC1CCCCC1	13.6%	-9.0%	19.6%	-20.2%	?	nt
Cc1ccc(S(=O)(=O)Cc2cc(F)c([N+](=O)[O-])cc2[N+](=O)[O-])cc1	-1.9%	-33.3%	19.4%	56.2µM*	50.1µM*	nt
Cc1cc(C(=O)N2CCC(Cc3ccccc3)CC2)ccc1[N+](=O)[O-]	-4.5%	-25.2%	3.2%	-19.7%[57.1 µM]	?	-9.2%
CCC1CN(C(=O)N2CCC(C(=O)Nc3cc(C)ccc3C)CC2)c2ccccc2O1 (stereo unspecified)	nt	?	9.7%	79.4µM*	-37.6%[59 µM]	nt
Cc1ccc(N=C2NC(=O)CC(C(=O)Nc3cc(C(F)(F)F)ccc3Cl)S2)cc1 (stereo unspecified)	nt	-10.4%	10.8%	-12.4%	-24.8%[59 µM]	nt
CCn1cnc2cc(NC(=O)c3cccs3)ccc21	15.2%	0.0%	18.7%	-17.4%	0.6%	3.4%
C[C@@]12CCC(OC(=O)c3ccccc3)CC1CCc1ccccc12 (stereo partly specified)	2.3%	nt	nt	nt	nt	nt
CCc1ccc(CNC(=O)Cn2nc(C)c3nn(-c4ccc(Cl)cc4)c(C)c3c2=O)cc1	nt	-3.9%	19.2%[57 µM]	1.7%	0.9%[59 µM]	nt
COc1cccc(-c2nc(N3CCCCC3C)c3ccccc3n2)c1O (stereo unspecified)	-17.7%	39.8µM*	-35.8%	?	44.7µM*	-7.3%
SMILES	Sfp inh	JMJD2A Tudor	HP1b chromo inh	BAZ2B inh	G9a inh	L3MBTL1 inh
O=C(N/N=C1\CC2CC=CC12)c1ccccc1Cl (stereo unspecified)	11.0%	-9.1%	19.2%	-20.2%	-8.8%	6.5%
O=C(Cn1c2[n+](c3ccc(C(F)(F)F)cc31)CCCCC2)Nc1ccc(Br)cc1	?	-4.0%	37.7%	?	35.5µM*	nt
Nc1cccnc1Oc1ccccc1F	-9.5%	-9.7%	0.5%	-4.5%	8.8%	3.3%
Cc1ccc2nc(N(CCN(C)C)C(=O)c3cc(Cl)sc3Cl)sc2c1	1.0%	-19.7%	10.6%	-37.0%	?	-1.5%
CCOc1ccc(/C=C2/SC(=S)N(C(C(=O)O)c3ccccc3)C2=O)cc1OCC (stereo unspecified)	56.2µM*	?	?	79.4µM*	44.7µM*	nt
COc1ccc(C2c3[nH]c4ccccc4c3C[C@H]3C(=O)N(C4CCN(Cc5ccccc5)CC4)CC(=O)N23)cc1OC (stereo partly specified)	1.0%	?	-7.3%	?	12.6µM*	nt
C=Cc1cc(F)c(S(=O)(=O)N2CCN(S(=O)(=O)c3ccc4c(c3)OCCO4)CC2)cc1F	nt	-7.5%	nt	nt	nt	nt
C[C@@]12CCC(O)C[C@H]1CCc1ccccc12 (stereo partly specified)	-3.5%	nt	nt	nt	nt	nt
C=CCSc1nc(N)c(NC(=O)c2ccco2)c(=O)[nH]1	nt	-5.6%	28.6%	nt	nt	nt
CC(NC(=O)c1ccc(N2Cc3ccccc3Oc3ncccc32)s1)c1ccccc1 (stereo unspecified)	nt	-1.9%	38.0%	2.9%	-1.2%[59 µM]	nt
CCCc1oc(C(=O)O)cc1CN	2.0%	-19.4%	38.7%	?	?	nt
COC(=O)[C@]1(C)N[C@H](CN(C)S(=O)(=O)c2ccc(OC(F)(F)F)cc2)[C@@H]2C(=O)N(C)C(=O)[C@@H]21	nt	-2.7%	19.3%	nt	nt	4.3%
Cc1ccc(C(C)C)c(OCC(=O)NN=C(CCl)CCl)c1	50.1µM*	nt	nt	56.2µM*	nt	?
O=C(c1ccc(Br)s1)N(Cc1cccnc1)c1nc2ccc(F)cc2s1	nt	-11.0%	12.8%	-2.8%	?	nt
COc1ccc(NC(=O)CSc2nnc(-c3ccccc3C)n2N)cc1OC	1.1%	-8.1%	34.2%	-0.3%	12.0%	3.9%
CCc1ccccc1NC(=O)C1CCN(c2nn3c(=O)cc(C)nc3s2)CC1	nt	-12.4%	22.3%	-9.1%	4.4%[59 µM]	nt
COc1c(O)cc2c(c1O)C1OC(CO)C(O)C(O)C1OC2=O (stereo unspecified)	nt	-3.6%	28.5%	2.6%	7.0%[59 µM]	10.7%
CCN(CC)CCOc1c(Br)ccc2c1sc1nc3n(c(=O)c12)CCC3	0.1%	-16.2%	23.1%	-8.8%	50.1µM*	-0.4%
COc1ccc(-c2oc3ncn4nc(-c5ccccc5Br)nc4c3c2-c2ccc(OC)cc2)cc1	nt	-11.4%	10.9%	2.9%	5.5%[59 µM]	nt
